Experimental data published in the supplement of paper PMC11732987, “Enantioselective OTUD7B fragment discovery through chemoproteomics screening and high-throughput optimisation” (Communications Chemistry, 2025).

Assays:
Experiment in all cases: log2 ratio of Biotin-Ahx-Ub-VS probe labelling (fragment/DMSO); higher = less target engagement (more negative = stronger competition), active = hit call of the paper (q ≤ 0.05, log2 ratio ≤ -1)
Details in all cases: compound concentration: 200 uM; treatment time: 3 h
[1] = biological target: T1, OTUD6B (UniProt Q8N6M0)
T1 sequence (whole entry): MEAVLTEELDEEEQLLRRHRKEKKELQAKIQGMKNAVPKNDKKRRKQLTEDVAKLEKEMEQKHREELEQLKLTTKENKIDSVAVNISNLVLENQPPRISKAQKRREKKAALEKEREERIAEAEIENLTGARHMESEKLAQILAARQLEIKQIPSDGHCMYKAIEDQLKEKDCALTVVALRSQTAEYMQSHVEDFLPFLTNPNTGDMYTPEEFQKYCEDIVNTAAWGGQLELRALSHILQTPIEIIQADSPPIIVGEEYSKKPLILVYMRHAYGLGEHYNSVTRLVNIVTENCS
Method in brief: (§1)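 HEK293T lysate in Tris/CHAPS/IGEPAL buffer with protease inhibitors (495 µg per sample) was given fragment at 200 µM or vehicle for 3 h, in triplicate. It then received Biotin-Ahx-Ub-VS at 0.5 µM final for 1 h. Labelled DUBs were NeutrAvidin-enriched, digested with LysC and trypsin, and run by diaPASEF LC-MS/MS. Values are average log2 fragment/vehicle ratios by unpaired t-test on global-median-normalised Spectronaut quantities of proteins with ≥2 unique peptides.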

[2] = biological target: T2, OTUD7B (UniProt Q6GQQ9)
T2 sequence (whole entry): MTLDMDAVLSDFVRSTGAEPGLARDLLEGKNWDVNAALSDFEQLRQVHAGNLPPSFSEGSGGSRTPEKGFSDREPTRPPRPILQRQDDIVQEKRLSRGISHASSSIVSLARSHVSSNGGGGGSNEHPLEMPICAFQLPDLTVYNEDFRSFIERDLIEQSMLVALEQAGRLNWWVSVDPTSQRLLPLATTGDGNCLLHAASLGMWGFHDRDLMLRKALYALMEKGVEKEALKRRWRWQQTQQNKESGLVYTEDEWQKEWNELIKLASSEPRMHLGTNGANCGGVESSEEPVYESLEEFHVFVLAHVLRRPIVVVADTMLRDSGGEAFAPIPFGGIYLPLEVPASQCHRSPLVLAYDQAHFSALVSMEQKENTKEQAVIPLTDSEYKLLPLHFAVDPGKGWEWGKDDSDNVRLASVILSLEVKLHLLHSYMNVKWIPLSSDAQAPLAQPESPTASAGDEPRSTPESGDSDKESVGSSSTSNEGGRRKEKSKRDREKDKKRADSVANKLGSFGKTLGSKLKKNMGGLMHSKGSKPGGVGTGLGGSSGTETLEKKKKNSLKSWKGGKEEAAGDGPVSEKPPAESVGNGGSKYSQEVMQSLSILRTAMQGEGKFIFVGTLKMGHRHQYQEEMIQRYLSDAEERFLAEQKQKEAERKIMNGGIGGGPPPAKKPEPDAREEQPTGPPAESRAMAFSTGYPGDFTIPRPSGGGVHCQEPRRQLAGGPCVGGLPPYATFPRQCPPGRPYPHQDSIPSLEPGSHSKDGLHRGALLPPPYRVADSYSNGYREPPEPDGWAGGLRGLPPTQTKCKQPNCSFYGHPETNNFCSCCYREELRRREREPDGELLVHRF
Method in brief: as §1

[3] = biological target: PRPF8 (UniProt Q6P2Q9)
Method in brief: as §1

[4] = biological target: T3, PSMD7 (UniProt P51665)
T3 sequence (whole entry): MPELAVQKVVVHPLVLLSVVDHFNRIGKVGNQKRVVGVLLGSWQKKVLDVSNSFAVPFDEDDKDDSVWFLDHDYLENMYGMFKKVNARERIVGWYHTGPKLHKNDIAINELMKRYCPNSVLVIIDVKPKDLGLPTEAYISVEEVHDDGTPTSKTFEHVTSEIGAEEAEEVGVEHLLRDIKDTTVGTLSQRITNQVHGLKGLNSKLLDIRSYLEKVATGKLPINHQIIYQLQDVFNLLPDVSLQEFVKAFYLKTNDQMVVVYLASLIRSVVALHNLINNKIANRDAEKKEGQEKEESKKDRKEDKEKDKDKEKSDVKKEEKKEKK
Method in brief: as §1

[5] = biological target: UCHL1 (UniProt P09936)
UCHL1, sequence (P09936 whole entry, looked up): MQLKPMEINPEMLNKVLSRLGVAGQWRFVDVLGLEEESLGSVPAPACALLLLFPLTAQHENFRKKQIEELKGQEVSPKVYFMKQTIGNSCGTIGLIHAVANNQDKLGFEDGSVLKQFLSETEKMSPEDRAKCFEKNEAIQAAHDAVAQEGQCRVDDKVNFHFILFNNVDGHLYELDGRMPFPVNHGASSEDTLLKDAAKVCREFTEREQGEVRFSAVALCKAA
Method in brief: as §1

[6] = biological target: T4, UCHL3 (UniProt P15374)
T4 sequence (whole entry): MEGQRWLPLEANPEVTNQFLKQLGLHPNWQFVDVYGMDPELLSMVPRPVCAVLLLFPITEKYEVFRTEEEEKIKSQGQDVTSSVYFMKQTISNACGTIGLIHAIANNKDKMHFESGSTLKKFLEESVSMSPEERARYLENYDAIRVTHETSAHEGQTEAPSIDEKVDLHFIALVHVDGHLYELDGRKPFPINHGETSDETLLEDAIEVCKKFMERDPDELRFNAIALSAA
Method in brief: as §1

[7] = biological target: T5, UCHL5 (UniProt Q9Y5K5)
T5 sequence (whole entry): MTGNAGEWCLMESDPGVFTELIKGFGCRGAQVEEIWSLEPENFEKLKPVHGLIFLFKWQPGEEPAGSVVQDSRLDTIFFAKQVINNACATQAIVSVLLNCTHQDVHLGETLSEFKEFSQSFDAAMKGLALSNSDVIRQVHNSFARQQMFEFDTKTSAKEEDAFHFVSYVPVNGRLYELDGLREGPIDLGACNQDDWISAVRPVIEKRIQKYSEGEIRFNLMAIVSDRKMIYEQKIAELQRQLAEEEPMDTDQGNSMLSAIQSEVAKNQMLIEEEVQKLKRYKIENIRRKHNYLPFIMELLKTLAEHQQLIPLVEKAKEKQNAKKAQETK
Method in brief: as §1

[8] = biological target: USP10 (UniProt Q14694)
USP10, sequence (Q14694 whole entry): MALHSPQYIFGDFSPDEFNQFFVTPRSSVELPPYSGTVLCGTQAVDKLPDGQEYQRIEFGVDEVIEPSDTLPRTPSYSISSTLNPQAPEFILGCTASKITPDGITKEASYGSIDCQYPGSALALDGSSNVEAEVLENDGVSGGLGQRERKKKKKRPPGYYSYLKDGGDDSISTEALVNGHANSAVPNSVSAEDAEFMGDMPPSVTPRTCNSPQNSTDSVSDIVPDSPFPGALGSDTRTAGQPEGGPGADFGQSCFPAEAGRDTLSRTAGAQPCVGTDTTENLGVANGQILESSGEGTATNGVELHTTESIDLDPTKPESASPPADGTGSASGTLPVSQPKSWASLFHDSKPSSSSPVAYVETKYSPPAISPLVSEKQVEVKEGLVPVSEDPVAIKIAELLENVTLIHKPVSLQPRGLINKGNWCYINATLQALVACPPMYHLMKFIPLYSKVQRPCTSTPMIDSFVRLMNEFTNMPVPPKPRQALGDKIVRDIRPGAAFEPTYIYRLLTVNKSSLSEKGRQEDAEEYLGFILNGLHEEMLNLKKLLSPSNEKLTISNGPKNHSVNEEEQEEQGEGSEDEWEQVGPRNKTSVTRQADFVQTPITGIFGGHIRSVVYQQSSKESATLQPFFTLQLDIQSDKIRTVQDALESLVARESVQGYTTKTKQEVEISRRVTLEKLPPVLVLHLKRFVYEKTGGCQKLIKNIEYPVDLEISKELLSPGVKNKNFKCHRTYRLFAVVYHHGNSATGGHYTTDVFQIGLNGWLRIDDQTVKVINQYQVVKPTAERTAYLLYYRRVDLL
Method in brief: as §1

[9] = biological target: T6, USP15 (UniProt Q9Y4E8)
T6 sequence (whole entry): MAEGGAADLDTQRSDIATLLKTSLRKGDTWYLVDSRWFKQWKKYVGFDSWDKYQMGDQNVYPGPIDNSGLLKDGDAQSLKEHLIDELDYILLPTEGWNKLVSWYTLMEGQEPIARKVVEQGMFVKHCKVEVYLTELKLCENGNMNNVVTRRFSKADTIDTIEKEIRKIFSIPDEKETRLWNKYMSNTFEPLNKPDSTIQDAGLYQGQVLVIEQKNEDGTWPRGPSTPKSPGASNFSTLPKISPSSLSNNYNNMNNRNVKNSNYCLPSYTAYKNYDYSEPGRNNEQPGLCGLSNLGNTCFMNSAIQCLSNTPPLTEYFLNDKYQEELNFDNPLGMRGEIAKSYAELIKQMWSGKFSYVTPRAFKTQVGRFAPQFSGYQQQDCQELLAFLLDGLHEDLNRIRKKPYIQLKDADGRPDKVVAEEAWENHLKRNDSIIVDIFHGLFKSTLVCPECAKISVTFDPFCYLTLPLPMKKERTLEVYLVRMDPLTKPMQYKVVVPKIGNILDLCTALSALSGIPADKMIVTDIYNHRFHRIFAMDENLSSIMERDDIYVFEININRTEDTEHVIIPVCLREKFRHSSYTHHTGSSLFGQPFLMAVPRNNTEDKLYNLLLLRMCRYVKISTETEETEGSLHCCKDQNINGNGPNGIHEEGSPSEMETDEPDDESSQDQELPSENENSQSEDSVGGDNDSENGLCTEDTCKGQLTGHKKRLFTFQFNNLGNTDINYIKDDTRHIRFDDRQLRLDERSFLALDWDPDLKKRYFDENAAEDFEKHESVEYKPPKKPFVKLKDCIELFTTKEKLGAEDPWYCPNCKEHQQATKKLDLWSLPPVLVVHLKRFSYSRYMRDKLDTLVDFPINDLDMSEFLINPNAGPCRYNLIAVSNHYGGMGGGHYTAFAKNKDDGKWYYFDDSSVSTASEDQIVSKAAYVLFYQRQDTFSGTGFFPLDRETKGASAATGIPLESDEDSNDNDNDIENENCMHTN
Method in brief: as §1

[10] = biological target: USP16 (UniProt Q9Y5T5)
USP16, sequence (Q9Y5T5 whole entry, looked up): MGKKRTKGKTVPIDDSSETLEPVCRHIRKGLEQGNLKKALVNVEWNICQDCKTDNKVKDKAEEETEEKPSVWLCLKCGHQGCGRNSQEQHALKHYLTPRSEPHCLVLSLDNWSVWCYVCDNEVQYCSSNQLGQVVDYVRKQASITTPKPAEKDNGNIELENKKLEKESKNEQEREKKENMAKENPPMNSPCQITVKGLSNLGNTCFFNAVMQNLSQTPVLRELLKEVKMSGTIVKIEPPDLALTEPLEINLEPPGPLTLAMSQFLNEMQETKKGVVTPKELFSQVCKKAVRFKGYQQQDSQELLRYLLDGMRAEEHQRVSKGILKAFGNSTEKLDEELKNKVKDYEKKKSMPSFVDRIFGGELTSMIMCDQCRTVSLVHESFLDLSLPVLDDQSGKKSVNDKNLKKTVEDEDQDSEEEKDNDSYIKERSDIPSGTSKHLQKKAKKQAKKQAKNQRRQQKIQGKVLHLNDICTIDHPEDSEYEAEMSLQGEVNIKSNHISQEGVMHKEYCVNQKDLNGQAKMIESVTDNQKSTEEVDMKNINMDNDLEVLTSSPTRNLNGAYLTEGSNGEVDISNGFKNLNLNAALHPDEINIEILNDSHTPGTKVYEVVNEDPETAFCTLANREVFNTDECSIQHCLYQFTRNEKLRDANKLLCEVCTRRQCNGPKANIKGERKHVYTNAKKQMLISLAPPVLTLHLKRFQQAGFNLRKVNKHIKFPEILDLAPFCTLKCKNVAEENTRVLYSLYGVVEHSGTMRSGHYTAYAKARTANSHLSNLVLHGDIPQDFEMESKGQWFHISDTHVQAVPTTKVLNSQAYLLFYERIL
Method in brief: as §1

Measured: log2 ratio of Biotin-Ahx-Ub-VS probe labelling

Cl.O=C(CCl)N1CC(c2ccc(Br)cn2)C1
inactive: [1] -0.116 | [3] 0.0941 | [4] -0.394 | [6] -0.211 | [7] -0.254 | [8] -0.0353 | [9] -0.409 | [10] -0.253
active: [2] -1.18 | [5] -1.41
